Source: PubChem BioAssay
AmpC no deterg: qHTS Inhibitors of AmpC Beta-Lactamase (assay without detergent). P00811. AmpC nitrocefin hydrolysis, absorbance 480 nm, 0.0001% Triton. Potency, µM (series often up to 57.1 µM), actives largely listed as inhibitors. hit rate 0.52% among 330,000. AID 485341, 2010; note: nearly all actives have a fitted effect of over 20% in size
Target sequence (P00811 whole entry, looked up): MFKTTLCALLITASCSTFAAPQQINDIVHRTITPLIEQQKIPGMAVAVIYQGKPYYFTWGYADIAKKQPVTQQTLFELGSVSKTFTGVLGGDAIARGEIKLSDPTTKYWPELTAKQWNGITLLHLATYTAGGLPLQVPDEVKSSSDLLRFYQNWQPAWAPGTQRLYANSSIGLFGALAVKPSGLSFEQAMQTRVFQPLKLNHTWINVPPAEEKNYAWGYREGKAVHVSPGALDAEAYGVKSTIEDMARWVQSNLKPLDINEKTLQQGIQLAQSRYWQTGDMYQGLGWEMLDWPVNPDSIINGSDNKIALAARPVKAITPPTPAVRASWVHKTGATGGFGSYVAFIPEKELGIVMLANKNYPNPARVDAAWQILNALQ
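AmpC (5.3 nM in the dispensed reagent) in 20 mM phosphate pH 7.0 with 0.01% (detergent screen) or 0.0001% Triton X-100 was preincubated with compounds for 15 min at room temperature. Nitrocefin was then added from an 800 uM solution, and hydrolysis was followed at 480 nm.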
AMA1 RON2 block: qHTS for Inhibitors of AMA1-RON; Towards Development of Antimalarial Drug Lead: Primary Screen; Plasmodium falciparum AMA1 (3D7) - RON2 peptide interaction; AlphaScreen AMA1-biotinylated RON2 peptide binding; Potency, µM (titrated, usually from 58.2 µM), actives largely listed as inhibitors; hit rate 0.2% among 360,000; AID 720542, 2013; note: nearly all actives have a fitted effect of over 45% in size
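AMA1 (3D7) with his tag at 25 nM final met compounds first, then biotinylated RON2 peptide at 25 nM; detection used donor plus acceptor beads, 10 µg/mL apiece, read by AlphaScreen after 30 min at room temperature.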
Pf growth 48h: Primary qHTS for delayed death inhibitors of the malarial parasite plastid, 48 hour incubation. AID 504832, 2011. Potency, µM (top dose mostly 28.7 µM), actives largely listed as inhibitors. hit rate 5.9% among 310,000. P. falciparum luciferase growth in erythrocytes, 48 h
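Erythrocytes infected with P. falciparum carrying an integrated firefly luciferase reporter (2% hematocrit, 0.1% parasitemia final) were exposed to compounds in RPMI 1640 with 0.5% Albumax at 37 C, 5% CO2. Growth inhibition was scored as reduced luminescence.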
Pf growth 96h: Primary qHTS for delayed death inhibitors of the malarial parasite plastid, 96 hour incubation | hit rate 6.9% among 320,000 | AID 504834, 2011 | Potency, µM (top dose mostly 28.7 µM), actives largely listed as inhibitors | P. falciparum luciferase reporter growth, 96 h
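Cell-based qHTS: luciferase-tagged P. falciparum in erythrocytes (2% hematocrit, 0.05% parasitemia final) incubated with compounds for 96 hours, 37 C, 5% CO2; luciferase detection reagent then added and luminescence measured.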
HCV inh: qHTS Assay for Inhibitors of Hepatitis C Virus (HCV). AID 651820, 2012. hit rate 3.4% among 340,000. Huh7.5.1 HCVcc-Cre infection, luciferase reporter, 44 h. Potency, µM (series often up to 41.8 µM), most hits filed as inhibitors
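Reporter virus HCVcc-Cre (~0.5 moi) infects cells exposed to compound; seeding density 1,000 cells/well with 4 h settling beforehand. Luminescence, 15 sec read, taken 44 h post-infection following a 15 min RT substrate incubation.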
AmpC detergent: qHTS Inhibitors of AmpC Beta-Lactamase (assay with detergent); AmpC hydrolysis of nitrocefin, absorbance 480 nm, 0.01% Triton; Potency, µM (series often up to 114 µM), usual class: inhibitors; hit rate 0.041% among 370,000; note: nearly all actives have a fitted effect of over 25% in size
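AmpC (5.3 nM in the dispensed reagent) in 20 mM phosphate pH 7.0 with 0.01% (detergent screen) or 0.0001% Triton X-100 was preincubated with compounds for 15 min at room temperature. Nitrocefin was then added from an 800 uM solution, and hydrolysis was followed at 480 nm.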
Large screens that a line does not name were inactive; ! = not confirmed by another sample. This is a sample that favours compounds with a hit; in the whole collection about 11% have one here. Calls come from the whole dose curve; as a rule, active = well fitted curve in the direction sought with a large enough effect; inconclusive = small, poorly fitted or top-dose-only effect, or another doubt; inactive = no such curve, though single readings can be large; an effect the other way counts as inactive or inconclusive.

COc1ccc(CCn2c(=S)[nH]c3ccc(N4CCOCC4)cc3c2=O)cc1OC	Pf growth 48h 10µM, Pf growth 96h inconclusive, HCV inh inconclusive
CCN(CC)S(=O)(=O)c1cccc(NC(=O)COC(=O)c2n[nH]c(=O)c3ccccc23)c1	AmpC no deterg 28µM
COc1cc(NC(=O)NCCn2nnc3cc(S(=O)(=O)N(C)C)ccc32)cc(OC)c1OC	none (no result: AmpC no deterg, AMA1 RON2 block, Pf growth 48h, Pf growth 96h, HCV inh)
COCCCNC(=O)C1CCN(C(=O)c2cc3sccc3n2Cc2ccc(F)cc2)CC1	Pf growth 96h inconclusive, HCV inh inconclusive (no result: Pf growth 48h)
CCOC(=O)N1CCC(n2c(SCC(=O)NCc3ccccc3)nc3ccccc3c2=O)CC1	Pf growth 48h inconclusive, Pf growth 96h inconclusive, HCV inh inconclusive, AmpC detergent inconclusive
COc1ccc(N2CC(NC(=O)Cc3cccs3)CC2=O)cc1OC (configuration not stated)	none (no result: AmpC no deterg, AMA1 RON2 block, Pf growth 48h, Pf growth 96h, HCV inh)
Cc1ccc(NC(=O)c2c3c(nc4ccccc24)C(=O)N(C2CCCCC2)C3)cc1F	none (no result: AmpC no deterg, AMA1 RON2 block, Pf growth 48h, Pf growth 96h, HCV inh)
COc1ccc(NC(=O)c2oc3ccccc3c2NC(=O)Cc2coc3c(C)c(C)ccc23)cc1	none (no result: AmpC no deterg, AMA1 RON2 block, Pf growth 48h, Pf growth 96h, HCV inh)
O=C1OCC(c2ccccc2)=C1c1ccccc1	none
CCN(CC)c1ccc(/C=C2\C(=O)N(c3nnc(C)c(=O)[nH]3)N=C2C)cc1	AMA1 RON2 block 14µM
CCn1c2ccccc2c2nc3ccccc3nc21	Pf growth 96h inconclusive, HCV inh inconclusive (no result: Pf growth 48h)
CC(C)c1ccc(OCC(=O)NC2CC(C)(C)NC(C)(C)C2)c(Br)c1	Pf growth 48h inconclusive, HCV inh 11.2µM
O=C(O)c1nn(-c2ccccc2C(F)(F)F)cc1O	Pf growth 48h inconclusive
COc1ccc(C(=O)CSc2nc3c(c(=O)n(C)c(=O)n3C)n2C)cc1	none (no result: AMA1 RON2 block, HCV inh)
COc1cccc(CNC(=O)c2cc(S(=O)(=O)N3CCCC3)cn2C)c1	Pf growth 48h 13µM, Pf growth 96h 12µM, AmpC detergent inconclusive
COc1cc(/C=C/C(=O)O)cc(OC)c1OC	none
CCCc1cc(=O)[nH]c(SCC(=O)NC(=O)c2ccccc2)n1	Pf growth 96h 0.41µM, AmpC detergent inconclusive
Cc1cc(Cl)ccc1NC(=S)NCc1ccccc1	HCV inh inconclusive
COCC(C)n1c(SCC(=O)NC(=O)NC2CCCC2)nc2ccccc2c1=O (configuration not stated)	Pf growth 48h 13µM, Pf growth 96h inconclusive
COc1ccc(-c2csc(=Nc3ccccc3)n2CCO)cc1	HCV inh 13µM!, AmpC detergent inconclusive
COc1cc(O)c(C(CC(=O)N2CCCC2)c2ccc(N(C)C)cc2)c(OC)c1 (configuration not stated)	Pf growth 48h inconclusive
CCOc1ccc(CC(=O)NC2CC(=O)N(c3cccc(F)c3)C2)cc1 (configuration not stated)	none (no result: AmpC no deterg, AMA1 RON2 block, Pf growth 48h, Pf growth 96h, HCV inh)
COc1ccc(C(=O)/C=C/c2cccc(OCc3ccccc3)c2)cc1CSCC(=O)O	Pf growth 48h 9.28µM, Pf growth 96h 4.65µM
O=C(CNC(=S)N(Cc1ccccc1)Cc1cccnc1)NC1CCCCC1	Pf growth 48h inconclusive, Pf growth 96h 9.3µM
CCCc1nc2ccc(NC(=O)c3cccs3)cc2c(=O)n1Cc1ccccc1Cl	Pf growth 48h 1.9µM, Pf growth 96h inconclusive, HCV inh inconclusive, AmpC detergent inconclusive
COc1cc(Nc2ccccc2Cl)c([N+](=O)[O-])nc1[N+](=O)[O-]	Pf growth 96h 15µM, HCV inh inconclusive (no result: Pf growth 48h)
O=C(CCC(=O)N1CC2CCCN2c2ccccc21)NCc1cccc(Cl)c1 (configuration not stated)	none (no result: AmpC no deterg, AMA1 RON2 block, Pf growth 48h, Pf growth 96h, HCV inh)
Cc1cc(Oc2ccccc2)nc(SCC(=O)Nc2ccc(Cl)c(Cl)c2)n1	Pf growth 96h 13µM, HCV inh inconclusive, AmpC detergent inconclusive (no result: Pf growth 48h)
COc1ccc(OC)c(NC(=O)c2cccnc2Sc2cc(C)ccc2C)c1	Pf growth 48h 10.4µM, Pf growth 96h inconclusive, HCV inh inconclusive
CN(Cc1cccc(Cl)c1Cl)C(=O)c1ccccc1SCC(=O)N1CCCC1	HCV inh 22µM (no result: AmpC no deterg, Pf growth 48h, Pf growth 96h, AmpC detergent)
